PubChem BioAssay
Results filed as inconclusive are left out. The source made the active and inactive calls.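 The calls were made as follows, unless noted: active = GFP response, as percent of the DMSO control, above the screen-wide mean plus 3 SD, about 139; inconclusive = no response measured because the compound's own fluorescence interfered; inactive = the rest.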

Key:
[1] = rapamycin-like changes in RPL19A-GFP expression – cell-based, S. cerevisiae, multiplex flow cytometry, primary screen (AID 1862; in the data active = percent of DMSO control GFP below about 86%;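 also: lower values mimic rapamycin by blocking the RPL19A rise seen in DMSO cells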); details: S. cerevisiae RPL19A-GFP strain, flow cytometry fluorescence, 3 h; at 10 µM; stronger effect = lower value
[2] = TOR pathway GLN3 branch reporter MEP2-GFP changes – S. cerevisiae, multiplex flow cytometry, primary screen (AID 1867);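 also: median GFP channel fluorescence of barcode-gated MEP2-GFP cells measured by flow cytometry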; details: S. cerevisiae MEP2-GFP strain, 3 h, at 10 µM, stronger effect = higher value, 100% means same as DMSO wells
[3] = TOR pathway RTG branch CIT2 reporter changes – S. cerevisiae, GFP fusion, multiplex flow cytometry, primary screen (AID 1870;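 active = percent response above a set limit, the screen-wide mean plus 3 SD, cut at about 130% in these data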;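 also: barcoded CIT2-GFP strain pooled with four other GFP strains with rapamycin as positive control; median GFP fluorescence per well over plate mean of DMSO wells so 100% = DMSO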); details: S. cerevisiae CIT2-GFP expression, 3 h, at 10 µM, stronger effect = higher value
[4] = TOR pathway LAP4-GFP level changes – S. cerevisiae, multiplex flow cytometry, primary screen (AID 1873;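 active = GFP signal, as percent of the solvent control, above the screen mean plus 3 SD, about 149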); details: S. cerevisiae LAP4-GFP expression, 3 h, at 10 µM, stronger effect = higher value
[5] = yeast AGP1-GFP level changes, GLN3 branch – cell-based, multiplex flow cytometry, S. cerevisiae, primary screen (AID 1887;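 active = GFP signal above the screen-wide mean plus 3 SD, that is over about 124.5% of the solvent control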;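 also: AGP1-GFP fusion strain of S. cerevisiae within a five-strain barcoded multiplex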); details: 3 h, at 10 µM, stronger effect = higher value
[6] = reduced mouse 2C T cell binding to pMHC/ICAM-1 vesicles – MLPCN validation set, flow cytometry, LFA-1/ICAM-1 modulator project, pilot screen (AID 2523;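 active = response below a set limit, under 55% cells CD8-positive and vesicle-bound, and CD8 cells' 90th-percentile brightness under 279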;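 as to vesicle binding response: mean PE anti-B7-1 fluorescence of CD8+ cells relative to row control; 100% = QL9-loaded vesicles with DMSO vehicle in the same plate row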); details: 2C mouse CD8+ T cells, at 7 µM, stronger effect = lower value; double positive events: measured here: CD8+/vesicle+ event percentage
[7] = target: Integrin beta-1 (Homo sapiens) + Integrin alpha-4 (Homo sapiens) (UniProt P13612+P05556); experiment: alpha4beta1 integrin LIBS antibody binding reduction – U937 cells, HUTS-21 mAb, flow cytometry, validation set, VLA-4 allosteric modulator project, pilot screen (AID 2674;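 active = inhibition above 50%, about 3 SD of the validation set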;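 also: antibody binding induced by the VLA-4 ligand LDV present at three times its Kd; 0% = LDV ligand with antibody and no compound and 100% = antibody without LDV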); details: HUTS-21 LIBS mAb binding, at 6.7 µM, stronger effect = higher value, binding induced by LDV ligand
Integrin beta-1 (Homo sapiens) + Integrin alpha-4 (Homo sapiens), sequence (P05556 whole entry, looked up): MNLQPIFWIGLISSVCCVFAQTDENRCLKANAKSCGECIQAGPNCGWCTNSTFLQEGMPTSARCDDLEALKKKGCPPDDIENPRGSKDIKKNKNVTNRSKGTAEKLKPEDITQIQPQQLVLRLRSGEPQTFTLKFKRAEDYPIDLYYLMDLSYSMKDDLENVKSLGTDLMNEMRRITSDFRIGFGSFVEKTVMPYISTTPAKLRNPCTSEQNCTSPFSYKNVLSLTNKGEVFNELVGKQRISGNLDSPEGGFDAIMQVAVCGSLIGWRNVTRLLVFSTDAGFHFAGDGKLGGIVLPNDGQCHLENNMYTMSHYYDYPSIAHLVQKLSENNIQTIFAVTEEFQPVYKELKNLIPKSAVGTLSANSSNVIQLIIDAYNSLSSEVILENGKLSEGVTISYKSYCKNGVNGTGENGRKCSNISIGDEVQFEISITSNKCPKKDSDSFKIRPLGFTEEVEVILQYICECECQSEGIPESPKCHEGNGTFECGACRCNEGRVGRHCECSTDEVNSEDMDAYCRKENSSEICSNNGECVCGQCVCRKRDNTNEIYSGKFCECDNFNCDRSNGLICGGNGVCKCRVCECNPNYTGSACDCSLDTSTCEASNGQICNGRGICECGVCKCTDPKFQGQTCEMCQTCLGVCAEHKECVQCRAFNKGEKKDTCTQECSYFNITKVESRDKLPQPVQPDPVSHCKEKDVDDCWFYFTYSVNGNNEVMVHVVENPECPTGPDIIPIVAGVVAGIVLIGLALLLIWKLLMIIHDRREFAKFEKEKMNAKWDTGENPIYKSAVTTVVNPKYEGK
Integrin beta-1 (Homo sapiens) + Integrin alpha-4 (Homo sapiens), sequence (P13612 whole entry, looked up): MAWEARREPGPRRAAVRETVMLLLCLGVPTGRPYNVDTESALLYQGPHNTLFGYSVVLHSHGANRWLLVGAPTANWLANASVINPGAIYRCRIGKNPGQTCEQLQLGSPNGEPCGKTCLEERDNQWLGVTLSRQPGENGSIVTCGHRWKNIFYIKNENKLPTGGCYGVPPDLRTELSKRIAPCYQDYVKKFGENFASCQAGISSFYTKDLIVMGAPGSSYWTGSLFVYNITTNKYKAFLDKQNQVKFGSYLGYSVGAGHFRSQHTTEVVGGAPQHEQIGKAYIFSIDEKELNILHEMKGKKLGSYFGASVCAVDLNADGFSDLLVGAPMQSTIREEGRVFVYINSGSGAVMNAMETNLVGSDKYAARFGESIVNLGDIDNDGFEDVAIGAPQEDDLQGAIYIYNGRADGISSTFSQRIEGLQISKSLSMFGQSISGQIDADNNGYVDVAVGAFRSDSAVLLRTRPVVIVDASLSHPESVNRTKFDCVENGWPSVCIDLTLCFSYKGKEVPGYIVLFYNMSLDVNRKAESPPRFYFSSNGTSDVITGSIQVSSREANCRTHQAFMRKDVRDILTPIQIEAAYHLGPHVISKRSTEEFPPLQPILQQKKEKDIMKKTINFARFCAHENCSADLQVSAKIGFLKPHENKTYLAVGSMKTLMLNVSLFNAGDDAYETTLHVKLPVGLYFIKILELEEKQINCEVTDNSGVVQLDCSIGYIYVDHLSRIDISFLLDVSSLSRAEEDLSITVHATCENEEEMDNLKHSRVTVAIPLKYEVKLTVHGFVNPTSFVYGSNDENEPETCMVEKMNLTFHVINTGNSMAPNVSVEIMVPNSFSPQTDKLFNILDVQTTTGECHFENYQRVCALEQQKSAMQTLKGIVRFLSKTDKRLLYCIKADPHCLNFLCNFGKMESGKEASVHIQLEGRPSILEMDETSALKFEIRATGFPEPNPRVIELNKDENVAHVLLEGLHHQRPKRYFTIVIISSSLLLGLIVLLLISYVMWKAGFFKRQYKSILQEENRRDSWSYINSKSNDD

[8] = calorie-restriction mimetic ROS inhibitors, yeast – validation compound set, pilot screen (AID 2706;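 active = superoxide response below 65% of plate, a cut near 3 SD across the whole screen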;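 also: yeast exposed to compound for one week at 30 degrees C before staining; 100% = mean of all compound wells on the same plate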); details: S. cerevisiae aging, superoxide DHE fluorescence; at 10 µM; stronger effect = lower value
[9] = target: Beta-adrenergic receptor kinase 1 (Homo sapiens) (UniProt P25098); experiment: GRK2 binders displacing RNA aptamer, biochemical, validation, human GRK2, bead flow cytometry (AID 488806;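 active = aptamer binding inhibition above 30%, about 3 SD of noise from non-fluorescent compounds; inactive = inhibition at or below 30%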); details: bead-bound GRK2, FAM-aptamer displacement, at 10 µM, stronger effect = higher value
Beta-adrenergic receptor kinase 1 (Homo sapiens), sequence (P25098 whole entry, looked up): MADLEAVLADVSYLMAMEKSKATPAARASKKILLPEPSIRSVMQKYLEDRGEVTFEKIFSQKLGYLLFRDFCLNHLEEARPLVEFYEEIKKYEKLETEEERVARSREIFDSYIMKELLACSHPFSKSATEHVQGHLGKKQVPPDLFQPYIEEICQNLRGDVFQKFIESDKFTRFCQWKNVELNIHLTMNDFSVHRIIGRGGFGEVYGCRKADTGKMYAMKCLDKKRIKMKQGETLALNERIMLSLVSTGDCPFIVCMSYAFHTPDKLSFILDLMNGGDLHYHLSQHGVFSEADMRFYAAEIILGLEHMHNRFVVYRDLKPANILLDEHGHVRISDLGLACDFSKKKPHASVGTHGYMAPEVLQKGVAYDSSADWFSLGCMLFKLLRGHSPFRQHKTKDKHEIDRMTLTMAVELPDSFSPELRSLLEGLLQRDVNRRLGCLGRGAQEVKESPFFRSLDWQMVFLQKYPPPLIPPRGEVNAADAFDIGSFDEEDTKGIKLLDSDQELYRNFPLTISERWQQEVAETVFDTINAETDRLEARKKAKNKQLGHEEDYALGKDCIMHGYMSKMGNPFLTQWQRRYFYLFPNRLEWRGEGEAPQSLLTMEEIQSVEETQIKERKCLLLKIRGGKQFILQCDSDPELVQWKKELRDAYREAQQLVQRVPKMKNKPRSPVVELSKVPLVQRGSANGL

[10] = target: Beta-2 adrenergic receptor (Homo sapiens) (UniProt P07550); experiment: agonist-induced loss of surface beta2AR – cell-based, FAP fluorogen, flow cytometry, validation set, pilot screen (AID 504459;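 active = percent response above 42, roughly 3 SD of non-fluorescent test compounds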;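 also: agonist-driven loss of surface beta2AR via internalization measured by FAP dye flow cytometry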); details: Am2.2-beta2AR cells, at 10 µM, stronger effect = higher value
Beta-2 adrenergic receptor (Homo sapiens), sequence (P07550 whole entry, looked up): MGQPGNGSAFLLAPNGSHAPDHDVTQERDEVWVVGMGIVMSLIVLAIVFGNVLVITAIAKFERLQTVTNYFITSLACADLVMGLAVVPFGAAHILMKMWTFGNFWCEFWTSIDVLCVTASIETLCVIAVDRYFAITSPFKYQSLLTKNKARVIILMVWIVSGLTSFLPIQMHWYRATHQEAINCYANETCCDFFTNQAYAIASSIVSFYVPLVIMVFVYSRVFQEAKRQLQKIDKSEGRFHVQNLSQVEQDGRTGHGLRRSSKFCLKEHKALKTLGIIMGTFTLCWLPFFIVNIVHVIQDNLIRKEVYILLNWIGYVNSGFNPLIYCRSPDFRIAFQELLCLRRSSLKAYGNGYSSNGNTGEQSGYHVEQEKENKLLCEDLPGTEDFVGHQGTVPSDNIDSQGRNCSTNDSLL

[11] = target: AP-2 complex subunit beta (Homo sapiens) (UniProt P63010); experiment: beta-arrestin/AP2 interaction blockers – biochemical, validation set, GST-AP2 beads, flow cytometry, pilot screen (AID 504541;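 active = inhibition above 54%, about 3 SD of non-fluorescent compounds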;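 also: AP2 carries R879A mutation and is captured from E. coli lysate; bead-bound FITC arrestin peptide fluorescence measuring arrestin peptide binding to AP2; 0% = DMSO wells and 100% = excess unlabeled arrestin peptide control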); details: FITC arrestin peptide, at 10 µM, stronger effect = higher value, AP2 beta2 appendage fragment, R879A mutant
AP-2 complex subunit beta (Homo sapiens), sequence (P63010 whole entry, looked up, the tested form may be a part, one chain of several): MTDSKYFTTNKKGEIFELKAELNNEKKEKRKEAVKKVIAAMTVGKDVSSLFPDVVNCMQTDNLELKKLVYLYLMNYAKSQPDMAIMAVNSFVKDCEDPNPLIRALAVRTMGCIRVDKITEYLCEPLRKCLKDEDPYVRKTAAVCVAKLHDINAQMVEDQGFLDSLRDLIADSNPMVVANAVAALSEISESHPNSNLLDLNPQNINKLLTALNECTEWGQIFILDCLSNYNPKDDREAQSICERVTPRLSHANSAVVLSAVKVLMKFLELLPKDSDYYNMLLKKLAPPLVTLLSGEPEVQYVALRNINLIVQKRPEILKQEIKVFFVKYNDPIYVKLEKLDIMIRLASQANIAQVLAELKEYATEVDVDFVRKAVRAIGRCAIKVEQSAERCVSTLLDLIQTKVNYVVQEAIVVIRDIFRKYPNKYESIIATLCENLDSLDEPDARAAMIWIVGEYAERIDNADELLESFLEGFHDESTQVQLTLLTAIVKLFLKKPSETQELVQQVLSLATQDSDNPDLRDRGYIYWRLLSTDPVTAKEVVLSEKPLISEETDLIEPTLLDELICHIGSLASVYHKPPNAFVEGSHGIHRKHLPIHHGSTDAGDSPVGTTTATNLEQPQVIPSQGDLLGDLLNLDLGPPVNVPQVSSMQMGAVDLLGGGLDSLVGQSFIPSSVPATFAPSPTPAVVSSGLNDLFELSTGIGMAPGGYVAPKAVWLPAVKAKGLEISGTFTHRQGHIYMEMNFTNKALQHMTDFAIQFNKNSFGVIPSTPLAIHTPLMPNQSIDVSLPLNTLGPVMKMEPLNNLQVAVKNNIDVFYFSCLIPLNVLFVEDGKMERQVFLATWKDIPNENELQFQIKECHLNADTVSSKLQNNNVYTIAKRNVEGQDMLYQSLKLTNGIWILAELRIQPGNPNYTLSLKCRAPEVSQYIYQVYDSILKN

[12] = cytosolic pH regulators acting via V-ATPase – S. cerevisiae, pHLuorin, HTS validation (AID 504600; in the data active = response above about 15%;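 also: plate controls were DMSO for no effect and reference compound for full effect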); details: V-ATPase proton transport, at 10 µM, stronger effect = higher value
[13] = test system: anti-desmoglein-3 scFv antibody binding to human DSG3; experiment: blockers of pathogenic pemphigus antibody–desmoglein-3 binding – biochemical, validation compound set, bead-based, flow cytometry, pilot screen (AID 588368;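 active = binding below the plate cutoff, the plate median minus 3 SD, with a reading above zero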;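 also: signal is the median channel fluorescence of bead-bound GFP antibody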); details: Protein G beads, DSG3-Fc, scFv-GFP binding, at 10 µM, stronger effect = lower value
[14] = Nile Red efflux blockade in pump-expressing yeast – validation compound set, multiplex, phenotypic, pilot screen (AID 588506;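 active = efflux inhibition above 0.42, the validation set average plus 4 SD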;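 also: Nile Red retained in cells so higher fluorescence means more efflux inhibition; 0 = negative control wells and 1 = enniatin B 25 µM full block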); details: S. cerevisiae pump-expressing triplex, Nile Red efflux flow cytometry; at 10 µM; stronger effect = higher value; the pumps come from Candida albicans
[15] = target: ATP-binding cassette sub-family B member 6 (Homo sapiens) (UniProt Q9NP58); experiment: blockers of ABCB6-driven porphyrin uptake – K562-ABCB6 cells, flow cytometry, validation set, pilot screen (AID 588550;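 active = inhibition above the screen-wide mean plus 3 SD, about 51%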;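 also: 0% = DMSO wells and 100% = benzethonium chloride 70 µM positive control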); details: K562-ABCB6 porphyrin accumulation, 1 h, at 10 µM, stronger effect = higher value
ATP-binding cassette sub-family B member 6 (Homo sapiens), sequence (Q9NP58 whole entry, looked up): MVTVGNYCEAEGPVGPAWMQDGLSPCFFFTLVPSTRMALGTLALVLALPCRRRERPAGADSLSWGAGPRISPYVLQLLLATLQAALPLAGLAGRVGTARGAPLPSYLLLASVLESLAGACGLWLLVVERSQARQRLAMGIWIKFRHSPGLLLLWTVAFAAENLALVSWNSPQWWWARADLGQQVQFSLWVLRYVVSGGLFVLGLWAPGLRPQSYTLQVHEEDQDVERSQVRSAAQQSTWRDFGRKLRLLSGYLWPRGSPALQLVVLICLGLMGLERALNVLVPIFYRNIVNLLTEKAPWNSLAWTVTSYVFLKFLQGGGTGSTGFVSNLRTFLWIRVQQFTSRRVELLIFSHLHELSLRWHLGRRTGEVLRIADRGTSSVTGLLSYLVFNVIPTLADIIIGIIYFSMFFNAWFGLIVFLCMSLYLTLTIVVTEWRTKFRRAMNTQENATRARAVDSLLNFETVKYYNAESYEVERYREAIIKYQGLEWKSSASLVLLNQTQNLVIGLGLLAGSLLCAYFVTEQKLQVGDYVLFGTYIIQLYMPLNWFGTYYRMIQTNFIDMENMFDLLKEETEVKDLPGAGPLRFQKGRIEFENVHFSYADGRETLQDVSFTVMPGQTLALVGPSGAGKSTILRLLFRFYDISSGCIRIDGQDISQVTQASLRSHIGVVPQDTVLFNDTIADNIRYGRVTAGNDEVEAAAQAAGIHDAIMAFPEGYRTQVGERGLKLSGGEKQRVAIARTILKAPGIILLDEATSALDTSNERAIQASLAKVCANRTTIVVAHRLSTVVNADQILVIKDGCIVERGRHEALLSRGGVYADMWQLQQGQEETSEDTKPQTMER

[16] = AML differentiation inducers, ER-HoxA9 marrow cells – cell-based, GFP/MAC1 double positive, flow cytometry, validation set, primary screen (AID 588685;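 active = differentiation response of at least 50%, scaled between solvent and reference control, from cells with both markers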;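 also: compound exposure lasts four days before antibody staining and flow analysis; 0% = DMSO wells and 100% = 5 µM fulvestrant positive control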); details: stronger effect = higher value, normalized: vehicle 0, fulvestrant 100

COc1ccc(C2C3=C(CC(C)(C)CC3=O)N(C)C3=C2C(=O)CC(C)(C)C3)cc1
62.6%: double positive events [6]
inactive: percent of DMSO control GFP [1] 101% | GFP response vs DMSO [2] 99.6% | percent response of DMSO control [3] 88% | GFP response vs DMSO [4] 110% | GFP response, % of DMSO [5] 118% | vesicle binding response [6] 173% | inhibition [7] 4.84% | superoxide response (% of plate) [8] 104% | aptamer binding inhibition [9] 5% | response [10] -20.5% | inhibition [11] 2.92% | response [12] -12.8% | binding (% of control) [13] 100% | efflux inhibition (fraction of control) [14] -0.09 | inhibition [15] 3% | differentiation response [16] 3.88%

C(=C\c1ccc2ccccc2n1)/c1ccccc1
active: inhibition [15] 114%
inactive: percent of DMSO control GFP [1] 102% | GFP response vs DMSO [2] 96.3% | percent response of DMSO control [3] 98.6% | GFP response vs DMSO [4] 97.4% | GFP response, % of DMSO [5] 93.2% | vesicle binding response [6] 306% | inhibition [7] -27.7% | superoxide response (% of plate) [8] 94.9% | aptamer binding inhibition [9] 3% | response [10] 5.82% | inhibition [11] -3.54% | response [12] 0.75% | binding (% of control) [13] 105% | efflux inhibition (fraction of control) [14] -0.31 | differentiation response [16] -8.8%
63.3%: double positive events [6]

CC[N+]1(CC)CC2=Cc3ccccc3CC2C1 (stereo not given)
inactive: percent of DMSO control GFP [1] 91.5% | GFP response vs DMSO [2] 121% | percent response of DMSO control [3] 93.9% | GFP response vs DMSO [4] 80.3% | GFP response, % of DMSO [5] 88.9% | vesicle binding response [6] 178% | inhibition [7] 13.2% | superoxide response (% of plate) [8] 90.8% | aptamer binding inhibition [9] 2% | response [10] 0.79% | inhibition [11] 43.9% | response [12] -6.57% | binding (% of control) [13] 99% | efflux inhibition (fraction of control) [14] 0.3 | inhibition [15] 13% | differentiation response [16] 0%
64.8%: double positive events [6]

Cc1nc2c(c3c1[nH]c1ccccc13)C(=O)CC(C)(C)C2
inactive: percent of DMSO control GFP [1] 99.1% | GFP response vs DMSO [2] 114% | percent response of DMSO control [3] 86.3% | GFP response vs DMSO [4] 114% | GFP response, % of DMSO [5] 102% | vesicle binding response [6] 186% | inhibition [7] 6.4% | superoxide response (% of plate) [8] 99.2% | aptamer binding inhibition [9] 3% | response [10] 31.6% | inhibition [11] 6.18% | response [12] -1.94% | binding (% of control) [13] 98.9% | efflux inhibition (fraction of control) [14] 0.3 | inhibition [15] 1% | differentiation response [16] -5.6%
59.1%: double positive events [6]

COc1ccc2oc(=O)c(C(=O)Nc3ccccc3-c3ccccc3)cc2c1
64.5%: double positive events [6]
inactive: percent of DMSO control GFP [1] 101% | GFP response vs DMSO [2] 104% | percent response of DMSO control [3] 99% | GFP response vs DMSO [4] 97.1% | GFP response, % of DMSO [5] 113% | vesicle binding response [6] 167% | inhibition [7] 2.29% | superoxide response (% of plate) [8] 94.6% | aptamer binding inhibition [9] 4% | response [10] 13.6% | response [12] -7.05% | binding (% of control) [13] 97.4% | efflux inhibition (fraction of control) [14] 0 | inhibition [15] 6% | differentiation response [16] -8.93%
active: inhibition [11] 85%

COc1cc(COc2ccc3c(C)c(Cc4ccccc4)c(=O)oc3c2)cc(OC)c1OC
inactive: percent of DMSO control GFP [1] 102% | GFP response vs DMSO [2] 103% | percent response of DMSO control [3] 122% | GFP response vs DMSO [4] 94% | GFP response, % of DMSO [5] 98.9% | vesicle binding response [6] 38.9% | inhibition [7] 5.77% | superoxide response (% of plate) [8] 117% | aptamer binding inhibition [9] 3% | response [10] 5.22% | inhibition [11] 3.79% | response [12] -1.95% | binding (% of control) [13] 97.2% | efflux inhibition (fraction of control) [14] 0.08 | inhibition [15] -5% | differentiation response [16] 3.18%
55%: double positive events [6]

O=C(/C=C/c1ccc2c(c1)OCCCO2)c1ccc2ccccc2c1O
59.6%: double positive events [6]
inactive: percent of DMSO control GFP [1] 97.3% | GFP response vs DMSO [2] 102% | percent response of DMSO control [3] 99.6% | GFP response vs DMSO [4] 112% | GFP response, % of DMSO [5] 109% | vesicle binding response [6] 215% | inhibition [7] -76.9% | superoxide response (% of plate) [8] 102% | aptamer binding inhibition [9] 8% | response [10] -12.2% | inhibition [11] -2.45% | response [12] 2.01% | binding (% of control) [13] 98.5% | efflux inhibition (fraction of control) [14] 0.04 | inhibition [15] 6% | differentiation response [16] -7.94%

NC(N)=NC(=O)Cc1c(Cl)cccc1Cl
inactive: percent of DMSO control GFP [1] 103% | GFP response vs DMSO [2] 110% | percent response of DMSO control [3] 97.8% | GFP response vs DMSO [4] 99.9% | GFP response, % of DMSO [5] 101% | vesicle binding response [6] 197% | inhibition [7] -4.6% | superoxide response (% of plate) [8] 109% | aptamer binding inhibition [9] -1% | response [10] -1.1% | inhibition [11] 18% | response [12] -2.92% | binding (% of control) [13] 98.2% | efflux inhibition (fraction of control) [14] -0.01 | inhibition [15] 18% | differentiation response [16] -2.69%
64.6%: double positive events [6]

CCCCCC#CCC#CCC#CCC#CCCCC(=O)O
active: aptamer binding inhibition [9] 62%
inactive: percent of DMSO control GFP [1] 106% | GFP response vs DMSO [2] 108% | percent response of DMSO control [3] 103% | GFP response vs DMSO [4] 106% | GFP response, % of DMSO [5] 116% | vesicle binding response [6] 208% | inhibition [7] -3.67% | superoxide response (% of plate) [8] 123% | response [10] -11.7% | inhibition [11] 26.9% | response [12] 4.4% | binding (% of control) [13] 90.5% | efflux inhibition (fraction of control) [14] 0.04 | inhibition [15] 2% | differentiation response [16] -10.9%
62.5%: double positive events [6]

COc1ccc2c(CC(=O)NCC3CCC(C(=O)O)CC3)cc(=O)oc2c1 (stereo not given)
59.6%: double positive events [6]
inactive: percent of DMSO control GFP [1] 101% | GFP response vs DMSO [2] 103% | percent response of DMSO control [3] 105% | GFP response vs DMSO [4] 101% | GFP response, % of DMSO [5] 107% | vesicle binding response [6] 116% | inhibition [7] -9.13% | superoxide response (% of plate) [8] 111% | aptamer binding inhibition [9] -2% | response [10] -4.55% | inhibition [11] -1.68% | response [12] 7.23% | binding (% of control) [13] 102% | efflux inhibition (fraction of control) [14] 0.04 | inhibition [15] -1% | differentiation response [16] 4.2%
